The campaign covered roughly 190,000 compounds. About 400 (0.21%) were called active. Not shown: some 2% with an inconclusive outcome.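 Rule for the calls: active = percent activity GTP binding at least 20 points away from the 100% baseline, either down as inhibitor or up as activator; inconclusive = compound flagged as likely green fluorescent from well-wide comparison; inactive = the rest.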 What follows is part of a selection rich in actives, with near analogues and random picks from the rest.

Chain of Cell division control protein 42 homolog (Homo sapiens) (P60953 whole entry, looked up): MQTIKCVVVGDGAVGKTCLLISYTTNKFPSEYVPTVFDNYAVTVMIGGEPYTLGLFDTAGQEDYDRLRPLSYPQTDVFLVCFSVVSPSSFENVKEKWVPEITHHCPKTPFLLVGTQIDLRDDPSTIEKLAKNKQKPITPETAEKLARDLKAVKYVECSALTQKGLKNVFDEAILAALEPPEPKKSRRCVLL

The experiment addresses Cell division control protein 42 homolog (Homo sapiens) (UniProt P60953). Kind of experiment: modulators of GTP binding to wildtype Cdc42, primary screen, biochemical, multiplex bead flow cytometry, Bodipy-GTP (AID 761).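 Note: median bead fluorescence of bound Bodipy-FL-GTP at 100 nM; 0% = excess unlabeled GTP control and 100% = no compound control; below 100% means less GTP binding so inhibitor and above means activator.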 The following applies: GST-Cdc42 beads, at 10 µM, actives lie on both sides. On the technique in general: In flow cytometry, cells or beads pass a laser one at a time.
`COc1ccc(NC(=O)CSc2nnc(-c3ccccc3F)n2C2CC2)cc1S(N)(=O)=O`: the percent activity (GTP binding) is 97% (inactive).
`O=C(O)/C=C/c1ccc(OCCCF)cc1`: the percent activity (GTP binding) is 101% (inactive).
Then `COC(=O)C(C)N=Cc1ccccc1` (stereo not drawn), with 97% (inactive); and `CCn1c(-c2cccnc2Cl)nc2cc(C)c(C)cc21`, with 99% (inactive).
For the molecule `O=C(O)/C=C/c1cn(-c2ccccc2)nc1-c1cccs1`, the percent activity (GTP binding) is 93% (inactive).
With `COc1ccc(C(=O)Nc2ccc(NC(=O)C(C)C)nc2)cc1` the figure was 93% (inactive).
Then `CSc1ncccc1C(=O)NC1CCCCCC1`, with 96% (inactive); and `COCCN(Cc1nc(-c2ccc(C(F)(F)F)cc2)no1)C(C)C`, with 94% (inactive); and `Cc1ccccc1CC1(CO)CCCN(C(=O)c2cc(-c3ccccc3)no2)C1` (stereo not drawn), with 98% (inactive).
With `O=C(/C=C\c1cn(-c2ccccc2)nc1-c1cccs1)N1CCOCC1` the figure was 100% (inactive).
For the molecule `O=C(O)/C=C/c1cn(Cc2ccccc2)nc1-c1cccs1`, the percent activity (GTP binding) was 135% [activator] (active).
Then `CCC1(CC)NC(=O)N(CC(=O)OCC(=O)NC(=O)c2ccccc2)C1=O`, with 101% (inactive).
Then `CC(C)(C)c1ccc(/C=C2\SC(=O)N=C2N)cc1`, with 96% (inactive); and `OCCC1CN(Cc2ccccc2-c2ccco2)CCN1Cc1ccsc1` (stereo not drawn), with 92% (inactive).
Regarding `Cc1ccc(C(=O)CS(C)(=O)=O)cc1`, the percent activity (GTP binding) was 104% (inactive).
As for `S=C(Nc1cccc(Br)c1)N1CCn2cccc2C1c1cccnc1` (stereo not drawn), the percent activity (GTP binding) is 96% (inactive).
In the case of `c1ccc(-n2nnnc2-c2cccnc2)cc1`, the percent activity (GTP binding) is 95% (inactive).
With `COc1ccc(/C=N/Nc2ncnc3sc4c(c23)CCCC4)cc1O` the figure was 73% (active).
Then `CCCn1nc(Oc2nc(NC(C)C)nc(N(C)C)n2)ccc1=O`, with 97% (inactive); and `CC(=O)Nc1ccccc1NC(=O)c1cc(C)cc(C)c1`, with 98% (inactive).
Then `CCOC(=O)N1CCN(CC(=O)Nc2ccc(F)cc2)CC1`, with 96% (inactive); and `CCOc1cc(N2CCOCC2)c(OCC)cc1NC(=O)c1ccc(C)s1`, with 94% (inactive); and `C=CCO/N=C/C1=C(O)C(C(=O)OC)C(C)(C)CC1=O` (stereo not drawn), with 108% (inactive).
As to `Cc1ccc(NC(=S)NC(=O)c2ccc(-c3ccccc3)cc2)c(C)c1`, the percent activity (GTP binding) was 99% (inactive).
With `O=C(NCC(O)c1ccc([N+](=O)[O-])cc1)C1CCCCC1` (stereo not drawn) the figure was 97% (inactive); with `CC(=O)c1ccc(NC(=O)CSC(=S)N2CCCC2)cc1`, 97% (inactive); with `CCS(=O)(=O)C1=NSC2=NC(=O)/C(=C\c3cc(C)n(-c4cccc(OC)c4)c3C)C(=N)N21`, 93% (inactive).
For `NS(=O)(=O)c1ccc(CCNC(=O)c2ccc(Cl)cc2[N+](=O)[O-])cc1`, the percent activity (GTP binding) is 92% (inactive).
